Compound activity as filed in PubChem.
HP1b chromo inh: blocks HP1-beta chromodomain binding to methylated histone tails. 390,000 tested, 0.56% active. P83916. AlphaScreen HP1-beta / biotin-H3K9me3 peptide binding. Potency, µM (highest dose often 114 µM), inactives show at the highest dose activity change, negative = inhibition, hits mostly inhibitors; note: potency is the fitted concentration of half-maximal effect; nearly all actives have a fitted effect of over 70% in size
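AlphaScreen: HP1-beta (50 nM) preformed 30 min with biotin-H3(1-18)K9me3 peptide (50 nM) in PBS pH 7.4, 0.01% Tween-20. Compound added for 30 min at RT, then streptavidin donor/nickel chelate acceptor beads (10 ug/mL) for 30 min.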
BAZ2B block: BAZ2B (human) inhibition. AlphaScreen BAZ2B-H3K14Ac peptide displacement. 360,000 tested, 4.4% active. Potency, µM (top dose mostly 114 µM), without a hit: top-dose activity change, negative = inhibition, hits mostly inhibitors. AID 504333; note: potency is the fitted concentration of half-maximal effect; % is set by controls: 0 for no effect and ±100 for the full control effect; nearly all actives have a fitted effect of over 60% in size
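BAZ2B 50 nM plus b-H3(5-23)K14Ac 50 nM, PBS pH 7.4/0.01% Tween-20, 30 min RT; compound added (max 110 uM), 30 min RT; streptavidin donor/Ni-chelate acceptor beads 10 ug/mL final, 20 min dark; AlphaScreen read.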
L3MBTL1 inh: L3MBTL1 (human) inhibition; AlphaScreen L3MBTL1–H3K9me1 peptide binding; Potency, µM (top dose mostly 57.1 µM), inactives show at the top dose activity, negative = inhibition, most hits filed as inhibitors; 230,000 tested, 0.66% active; AID 485360; note: potency is the fitted concentration of half-maximal effect; % is set by controls: 0 for no effect and ±100 for the full control effect; nearly all actives have a fitted effect of over 60% in size
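First, the protein-peptide complex forms for 30 min at room temperature (L3MBTL1 50 nM, biotinylated H3K9me1 peptide 75 nM). Next, compounds are pin-transferred and incubated 30 min. Finally, AlphaScreen beads are added and read after 30 min.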
JMJD2A Tudor inh: inhibitors of human JMJD2A Tudor domain; Potency, µM (doses to about 114 µM), for the others: top-dose activity change, negative = inhibition, hits mostly inhibitors; O75164; 390,000 tested, 4.4% active; AlphaScreen JMJD2A-Tudor / H3K4me3 peptide binding; AID 504339; note: potency is the fitted concentration of half-maximal effect; % is set by controls: 0 for no effect and ±100 for the full control effect; nearly all actives have a fitted effect of over 50% in size
PI5P4Ka inh: inhibitors of human PI5P4K alpha; P48426; PI5P4Kalpha enzyme, ADP-Glo luminescence, 60 min; active compounds read low; max response, %; 330,000 tested, 1.2% active; AID 652105; active = max response of -50% or lower; inconclusive = between -30% and -50%; inactive = -30% or higher; note: value at the top dose of about 77 µM; % is set by controls: 0 for no effect and ±100 for the full control effect
Target sequence (P48426 whole entry, looked up): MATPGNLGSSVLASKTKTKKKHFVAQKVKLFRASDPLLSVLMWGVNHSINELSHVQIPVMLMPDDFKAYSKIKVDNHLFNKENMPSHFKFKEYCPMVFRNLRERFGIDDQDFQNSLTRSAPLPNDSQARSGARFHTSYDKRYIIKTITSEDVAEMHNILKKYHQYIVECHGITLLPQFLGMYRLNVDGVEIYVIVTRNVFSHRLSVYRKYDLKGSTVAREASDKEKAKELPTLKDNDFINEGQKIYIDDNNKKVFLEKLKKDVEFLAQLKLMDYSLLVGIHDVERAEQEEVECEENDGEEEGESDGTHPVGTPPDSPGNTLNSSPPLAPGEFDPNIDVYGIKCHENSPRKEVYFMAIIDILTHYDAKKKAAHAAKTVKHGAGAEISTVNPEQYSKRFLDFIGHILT
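Enzyme plus substrate dispensed, test compounds pinned in, then ATP (5 microM final) added. After 60 min at RT, ADP-Glo reagent 1 for 45 min and reagent 2 for 30 min preceded luminescence imaging.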
KDM4E inh: blocks human JMJD2E demethylase activity; 230,000 tested, 1.6% active; B2RXH2; Potency, µM (highest dose often 57.1 µM), for inactives: top-dose activity change, negative = inhibition, hits mostly inhibitors; JMJD2E catalytic domain, FDH-coupled NADH fluorescence (FDH is formaldehyde dehydrogenase); active = well fitted inhibition curve with a large enough effect, not every such curve was filed as active; inconclusive = small, poorly fitted or top-dose-only effect, or another doubt; inactive = no such curve, though single readings can be large or run the other way;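 note: potency is the fitted concentration of half-maximal effect; 0% = wells with enzyme and -100% = buffer wells without enzyme; nearly all actives have a fitted effect of over 50% in size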
Target sequence (B2RXH2 1-337 limits assumed): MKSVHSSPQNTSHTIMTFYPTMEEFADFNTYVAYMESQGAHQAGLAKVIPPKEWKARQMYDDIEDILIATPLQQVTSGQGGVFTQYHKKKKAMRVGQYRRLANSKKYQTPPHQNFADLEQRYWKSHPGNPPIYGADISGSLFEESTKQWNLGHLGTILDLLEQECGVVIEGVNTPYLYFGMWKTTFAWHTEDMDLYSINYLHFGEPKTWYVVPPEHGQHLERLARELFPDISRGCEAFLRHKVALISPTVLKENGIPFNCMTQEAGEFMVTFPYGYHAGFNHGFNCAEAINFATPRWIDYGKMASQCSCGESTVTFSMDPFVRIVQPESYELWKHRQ
An asterisk follows results filed as active; ? = inconclusive; . = no result given; [ ] = remark or other dose. Most compounds without a hit are left out; they make up all but 5.7% or so of the library. Unless noted, calls come from the whole dose curve; as a rule, active = well fitted inhibition curve with a large enough effect; inconclusive = small, poorly fitted or top-dose-only effect; inactive = no such curve, though single readings can be large or run the other way.

SMILES	HP1b chromo inh	BAZ2B block	L3MBTL1 inh	JMJD2A Tudor inh	PI5P4Ka inh	KDM4E inh
NC1CCCCC1N=Cc1c(O)n(CCc2ccc(F)cc2)c(=O)[nH]c1=O (stereo unspecified)	25%	45µM*	-2%	-20%	0	4%
CCCCCCOc1ccc(CN2CCN(C)CC2)cc1	-7%	-9%	5%	?	.	-6%
CN(C)[C@@H]1C(=O)C(C(N)=O)=C(O)[C@@]2(O)C(=O)C3=C(O)c4c(O)ccc(Cl)c4[C@@](C)(O)C3C[C@@H]12 (stereo partly specified)	31%	45µM*	?	11µM*	?	4%
C=CCn1c(O)c(C(C)=Nc2cccc(C(=O)O)c2)c(=O)[nH]c1=O	17%	-37%	5%	1%	-18	?
O=C1NC(=O)C(=C/C=C/c2coc3ccc(Br)cc3c2=O)C(=O)N1	.	-34%	-27%	.	.	-6%
C=CCN1C(=O)/C(=C/c2cc(C)n(-c3ccccn3)c2C)C(=O)NC1=S	26%	-5%	-6%	-19%	?	-1%
O=C(COc1ccc2ccccc2c1)N1CCN(C2CCN(Cc3ccccc3)CC2)CC1	-3%	-4%	-7%	-24%	12	-2%
CCCCn1c(O)c(/C=N/NC(=O)c2ccncc2)c(=O)[nH]c1=O	41%	?	-2%	?	-65*	8.9µM*
CCOC(=O)c1ccc(NC(c2ccc(N(C)C)cc2)P(=O)(OC(C)C)OC(C)C)cc1 (stereo unspecified)	?	32µM*	?	50µM*	0	-28%
Cc1cc(/C=C2\C(=O)NC(=S)N(C)C2=O)c(C)n1C1CCCCC1	21%	-21%	-8%	-15%	1	-4%
C=C(C)[C@H]1C2C(=O)O[C@H]1[C@H]1OC(=O)[C@@]34O[C@@H]3C[C@]2(O)[C@@]14C	.	.	.	.	.	3%
C=CCn1c(-c2ccc([N+](=O)[O-])cc2)n[nH]c1=S	6%	-4%	-5%	8.9µM*	-21	-11%
NS(=O)(=O)c1ccc(-c2ccc(C=C3C(=O)NC(=S)NC3=O)o2)cc1	.	50µM*	?	.	.	.
CC(C)OP(=O)(OC(C)C)C(Nc1ccc([N+](=O)[O-])cc1)c1cccc([N+](=O)[O-])c1 (stereo unspecified)	9%	-28%	-13%	?	-6	-1%
CC(C)N1CC=C(c2c[nH]c3ccccc23)CC1	33%	3%	4%	-7%	8	?
CCCN(CCC)[C@@H]1CCc2c(OC)cccc2[C@@H]1C	.	.	.	.	.	10%
O=c1[nH]c(=S)[nH]c(O)c1N=Nc1ccc(S(=O)(=O)N2CCOCC2)cc1	18%	?	-10%	-29%	-55*	-6%
C=CCNc1nnc(Sc2ncccc2[N+](=O)[O-])s1	20%	?	.	2%	-11	-2%
CCc1ccccc1N1C(=O)/C(=C/c2ccc(N3CCN(C)CC3)o2)C(=O)NC1=S	?	?	-2%	56µM*	?	-12%
COc1ccc2c(c1)c(=O)c(C(=O)c1ccc(Cl)cc1)cn2CC(=O)Nc1ccc2c(c1)OCCO2	52%	-1%	.	-3%	.	.
O=C1NC(=O)C(=Cc2ccccc2[N+](=O)[O-])C(=O)N1	8%	.	.	-4%	?	.
COC(=O)c1c(Sc2ccccc2)c2ccccc2n1C	68%	30%	.	81%	4	.
O=C(O[C@@H]1Cc2c(O)cc(O)cc2O[C@@H]1c1cc(O)c(O)c(O)c1)c1cc(O)c(O)c(O)c1	.	8.9µM*	.	.	.	8.9µM*
CCOc1ccc(NC(=O)CSc2oc(-c3ccccc3)nc2S(=O)(=O)c2ccc(Cl)cc2)cc1	47%	-3%	.	-8%	.	.
Clc1ccc(CNC2CN3CCC2CC3)cc1 (stereo unspecified)	33%	-5%	6%	-19%	1	3%
SMILES	HP1b chromo inh	BAZ2B block	L3MBTL1 inh	JMJD2A Tudor inh	PI5P4Ka inh	KDM4E inh
NP(=O)(OCCCc1ccccc1)Oc1ccc(Cl)cc1 (stereo unspecified)	24%	-5%	14µM*	-3%	4	.
CC(C)Nc1ccc(Nc2ccccc2)cc1	45µM*	28µM*	.	50µM*	?	.
NCCCP(=O)(O)CC1CCCCC1	.	.	.	.	.	-20%
O=C(O)CNC1c2ccccc2CSc2ccccc21 (stereo unspecified)	5%	.	.	18µM*	2	.
Cc1cccc(CNCCc2c[nH]c3ccccc23)c1	13%	40µM*	-4%	?	23	.
NC(=NCCCC(N)C(=O)O)N[N+](=O)[O-] (stereo unspecified)	.	.	.	.	.	0%
O=c1[nH]c(=S)[nH]c(O)c1N=Nc1cc2c(cc1[N+](=O)[O-])OCO2	-26%	-31%	14%	-12%[57.1 µM]	-12	-1%
COc1cc(C)c(-c2nc(CN3C[C@@H]4C[C@@H](C3)c3cccc(=O)n3C4)c(C)o2)cc1C	18%	-28%	-7%	-18%	0	-4%
N[C@@H](Cc1ccc(N(CCCl)CCCl)cc1)C(=O)O	25%	-27%	-6%	-27%	-6	.
Cc1cccc(N2C(=O)NC(=O)/C(=C/c3cc4c(cc3[N+](=O)[O-])OCO4)C2=O)c1	?	-28%	.	79µM*	?	-7%
CC[N+](CC)(CC)CCOc1cccc(OCC[N+](CC)(CC)CC)c1OCC[N+](CC)(CC)CC	25%	-38%	0%	22µM*	21	-23%
CCc1ccc(-n2c(O)c(/C=N/NC(=O)c3ccncc3)c(=O)[nH]c2=O)cc1	19%	56µM*	-24%	?	-28	11µM*
CN1CCCN(C(=O)COc2ccccc2)CC1	31%	-2%	.	12%	0	.
O=c1c2ccccc2nc(/C=C/c2ccccc2)n1-c1ccc(O)cc1	1%	-21%	.	-22%	-3	.
FC(F)(F)c1ccc2c(c1)N(CCCN1CCN(CCCl)CC1)c1ccccc1S2	-16%	40µM*	.	16µM*	-10	?
O=[N+]([O-])c1ccc(N2CCCCC2)c2ncccc12	?	?	-18%	?	0	-14%
CC(C)(C)NCc1cccn1-c1sc2c(c1C#N)CCCC2	?	56µM*	-3%	28µM*	-2	7%
c1cc2c(cc1CCNC1C3CC4CC(C3)CC1C4)OCO2 (stereo unspecified)	-22%	?	-2%	4µM*	.	?
O=C(Cc1ccccc1)N1CCN(C2CCCC2)CC1	-34%	?	30%	32µM*	3	?
COc1ccc(C(Nc2cccc([N+](=O)[O-])c2)P(=O)(OC(C)C)OC(C)C)cc1 (stereo unspecified)	43%	-18%	-2%	-1%	-3	11%
